Tgondii IFNg – inhibitors of Toxoplasma gondii growth with IFN-gamma. Toxoplasma gondii growth in IFN-gamma-treated host cells; active compounds read low. activity change, negative = inhibition, % (no concentration beside the values). 69,000 compounds, 3.8% hits; in the data active = activity change below about -70%, passing the limit was not always enough;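 also: host cells are HeLa cells infected with Toxoplasma gondii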
An asterisk follows results filed as active. Shown is part of a subset that was picked to be rich in hits.

`CN(C)C(=O)N1C[C@@H]2[C@H](C1)c1ccccc1[C@@H]2N1CCOCC1` gave Tgondii IFNg 52.3.
`C[C@@H]1CCCCO[C@H](CN(C)Cc2ccc(Cl)c(Cl)c2)[C@@H](C)CN([C@H](C)CO)C(=O)c2cc(NS(=O)(=O)c3cccs3)ccc2O1` gave Tgondii IFNg 105.9.
Screening COCCN1C(=O)CCc2cc(NC(C)=O)ccc21 returned Tgondii IFNg -28.0.
COc1ccc(CCNC(=O)Cc2ccccc2)cc1OC was read as Tgondii IFNg -48.1.
`CCOc1ccc(-c2nc(Cn3nnc(C(=O)Nc4c(C)cccc4C)c3C)c(C)o2)cc1` gave Tgondii IFNg -93.8*.
Screening O=C1C(c2c(O)[nH]c3ccccc23)=Nc2ccccc21 returned Tgondii IFNg -3.3.
Cc1occc1C(=O)N1CCC2(CC(Nc3ncccc3F)CO2)C1 (stereo unspecified) was read as Tgondii IFNg 7.2.
For CCCCOC(=O)C(Cc1ccccc1)NS(=O)(=O)c1ccc(C)cc1 (stereo unspecified) the results were Tgondii IFNg 8.5.
COc1ccc(C[C@H](NC(=O)[C@H](C)NC(=O)CN2CCOCC2)C(=O)N[C@@H](Cc2ccccc2)C(=O)[C@]2(C)CO2)cc1 was read as Tgondii IFNg -73.8*.
Cc1oc(-c2ccccc2)nc1Cn1nnc(-c2nc(-c3ccc(C(F)(F)F)cc3)no2)c1C was read as Tgondii IFNg -2.8.
For CC(C)N1C2COCC1CN(Cc1cccc(F)c1)C2 the results were Tgondii IFNg -12.4.
COc1ccc(C2CN=NC23CSc2ccccc2C3=O)cc1 (stereo unspecified) was read as Tgondii IFNg -81.7*.
`Cc1noc(C)c1-n1sc(=O)n(-c2ccc(F)cc2)c1=O` gave Tgondii IFNg -3.8.
`COc1ccc(NC(=O)N2CCOCC2)cc1` gave Tgondii IFNg 33.3.
`CCOC(=O)c1cccc(NC(=O)c2ccccc2OCC)c1` gave Tgondii IFNg -33.9.
For O=C(CCc1ccccc1)N1CCc2c([nH]c3ccccc23)C1c1ccccc1 (stereo unspecified) the results were Tgondii IFNg -45.7.
`C[C@H]1CCCCO[C@H](CN(C)Cc2ccncc2)[C@@H](C)CN([C@@H](C)CO)C(=O)c2cc(NS(=O)(=O)c3ccc(Cl)cc3)ccc2O1` gave Tgondii IFNg -47.5.
Screening NS(=O)(=O)c1cc(C(=O)Nc2cc(F)ccc2F)c(Cl)cc1Cl returned Tgondii IFNg 38.0.
COc1ccc(Cl)cc1NC(=O)COc1nc(C)nc2ccccc12 was read as Tgondii IFNg -14.6.
For O=C(c1ccc(Oc2ccccc2)cc1)C1CCCN(C(=O)CCn2cccn2)C1 (stereo unspecified) the results were Tgondii IFNg -20.9.
Screening CCN(CC)c1ncc2c(NCc3ccccc3)nc(SCc3ccccc3)nc2n1 returned Tgondii IFNg -109.9*.
COc1cncc(C(=O)Nc2ccc(Cl)cc2)c1 was read as Tgondii IFNg 30.3.
Screening CCc1nc(Nc2ccc3c(c2)OCO3)c2nnn(Cc3ccccc3Cl)c2n1 returned Tgondii IFNg -98.8*.
For O=C(Cn1ncc2c(N3CCCCCC3)ncnc21)Nc1ccc(F)cc1 the results were Tgondii IFNg -2.6.
For COc1ccc(CC(=O)Nc2ccc(-c3nc(-c4ccc(C)cc4C)co3)cc2)cc1 the results were Tgondii IFNg 0.6.
CC(COc1ccccc1)N(CCCl)Cc1ccccc1 (stereo unspecified) was read as Tgondii IFNg 5.0.
O=C1CC2(CCN(C(=O)NCc3ccc(F)cc3)CC2)Oc2ccccc21 was read as Tgondii IFNg 198.0.
`CC1(C)C(=O)NC(=O)N1CC(=O)N1CCn2cncc2C1` gave Tgondii IFNg 5.1.
For CC(Cc1ccc2c(c1)OCO2)c1c(-c2ccccc2)ncn1CCO (stereo unspecified) the results were Tgondii IFNg -66.8.
COc1ccc(S(=O)(=O)N(C)C[C@H]2Oc3c(NC(=O)c4nc5ccccc5s4)cccc3C(=O)N([C@H](C)CO)C[C@@H]2C)cc1 was read as Tgondii IFNg -54.7.
Screening c1ccc(N2CCOCC3(CCCN(Cc4ccncc4)C3)C2)nc1 (stereo unspecified) returned Tgondii IFNg 2.5.
For O=C(C1CCC2(CC1)N=CN(CC1CC1)C2=O)N1CCN(c2ccccn2)CC1 (stereo unspecified) the results were Tgondii IFNg -7.5.
O=C(CCC1CCCC1)N1CCc2c([nH]c3ccccc23)C1c1ccc(F)cc1 (stereo unspecified) was read as Tgondii IFNg -66.7.
Screening CS(=O)(=O)c1cnc(N2CCCCC2)nc1C1CCN(C(=O)Cc2ccsc2)CC1 returned Tgondii IFNg -18.7.
`CC(C)CCNc1ncccc1C(=O)N1CCN(Cc2ccccc2)CC1` gave Tgondii IFNg 6.6.
Screening COc1ccc(Cc2nn3c(C(=O)c4cccs4)nn(-c4ccccc4)c3nc2=O)cc1 returned Tgondii IFNg -94.4*.
For Cc1ccc(S(=O)(=O)Nc2c(Cl)c(Cl)nc(C#N)c2Cl)cc1 the results were Tgondii IFNg -92.7*.
For C[C@@H](Oc1cc(-c2cnn(C3CCNCC3)c2)cnc1N)c1c(Cl)ccc(F)c1Cl the results were Tgondii IFNg -77.5*.
`COc1cccc2c1C(=O)c1c(O)c3c(c(O)c1C2=O)C[C@@](O)(C(C)=O)C[C@@H]3OC1CC(N)C(O)C(C)O1` (stereo partly specified) gave Tgondii IFNg -75.4*.
For CCOC(=O)c1nn(CC)c2c1CN(C(=O)c1cccc(-c3ccc(F)cc3)c1)CC2 the results were Tgondii IFNg -41.6.
Screening COc1cccc(CNC(=O)c2nnn(Cc3nc(-c4ccc(C)cc4)oc3C)c2C)c1 returned Tgondii IFNg -96.1*.
`Cc1cc2nc(CN(C)Cc3ccc(CO)o3)[nH]c2cc1C` gave Tgondii IFNg 27.5.
Screening FC(F)(F)c1cc(-c2nnc(N3CCCC3)o2)cc(C(F)(F)F)c1 returned Tgondii IFNg 40.1.
Screening CN(c1ncccc1CNc1nc(Nc2ccc3c(c2)CC(=O)N3)ncc1C(F)(F)F)S(C)(=O)=O returned Tgondii IFNg -80.1*.
`O=C1NC2(CCN(c3ncc(F)cn3)CC2)CC1c1ccccc1` (stereo unspecified) gave Tgondii IFNg 3.8.
`CCCNC(=O)Cn1ncc2c(N3CCN(c4ccccn4)CC3)ncnc21` gave Tgondii IFNg 44.5.
Screening CS(=O)(=O)NC1CCN(CCn2c(=O)oc3ccccc32)CC1 returned Tgondii IFNg -4.1.
`Clc1ccc(CCC(Cn2ccnc2)Sc2c(Cl)cccc2Cl)cc1` (stereo unspecified) gave Tgondii IFNg -85.8*.
`CCc1ccc(NC(=O)N2CCC3(CC2)OC(C(=O)NCC(C)C)Cn2ccnc23)cc1` (stereo unspecified) gave Tgondii IFNg 60.3.
Screening COc1ccc(-c2nc(NCCCN3CCN(C)CC3)c3ccccc3n2)cc1 returned Tgondii IFNg -51.3.
`CC(Sc1nnc2c3ccccc3n(C)c2n1)C(=O)Nc1nc2c(s1)CCCC2` (stereo unspecified) gave Tgondii IFNg -65.1.
`CN(C)CCN1CCC2(CCCN(C(=O)c3ccoc3)C2)CC1` gave Tgondii IFNg -15.7.
`O=C(Cn1ncc2c(N3CCCC3)ncnc21)NCc1ccncc1` gave Tgondii IFNg -35.2.
COc1cccc(CNC(=O)Cn2ncc3c(N4CCCCCC4)ncnc32)c1 was read as Tgondii IFNg -50.9.
For CC(c1cc2ccccc2s1)N(O)C(N)=O (stereo unspecified) the results were Tgondii IFNg -67.9.
CN1CCN2C[C@@H](NC(=O)C3(Cn4cccn4)CC3)C[C@H]2C1 was read as Tgondii IFNg -46.6.
`O=C(Oc1ccc2c(-c3ccccc3)cc(=O)oc2c1)c1ccccc1` gave Tgondii IFNg 19.5.
Screening COc1cccc(-c2nccn2-c2ccc3cn[nH]c3c2)c1OC returned Tgondii IFNg 9.7.
For COc1ccc(S(=O)(=O)N(C)C[C@@H]2OCCCC[C@@H](C)Oc3ccc(NC(=O)Cc4ccccc4)cc3C(=O)N([C@H](C)CO)C[C@@H]2C)cc1 the results were Tgondii IFNg 3.3.
For Cc1cc2occ(CC(=O)N3CCc4c(nc[nH]c4=O)C3)c2cc1Cl the results were Tgondii IFNg -7.0.
CCCn1c(=O)n(Cc2ccc(F)cc2)c(=O)c2sccc21 was read as Tgondii IFNg -35.3.

Source: PubChem (Broad Institute)
